In the library only some 12% were active in any assay of this set; here they are far more common.
BAZ2B inh: qHTS Assay for Inhibitors of BAZ2B; 360,000 tested, 4.4% active; AlphaScreen BAZ2B-H3K14Ac peptide displacement; Bromodomain adjacent to zinc finger domain protein 2B (Homo sapiens), Q9UIF8; Potency, µM (series often up to 114 µM), actives largely listed as inhibitors; also: nearly all actives have a fitted effect of over 60% in size
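BAZ2B 50 nM plus b-H3(5-23)K14Ac 50 nM, PBS pH 7.4/0.01% Tween-20, 30 min RT; compound added (max 110 uM), 30 min RT; streptavidin donor/Ni-chelate acceptor beads 10 ug/mL final, 20 min dark; AlphaScreen read.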
G9a inh: qHTS Assay for Inhibitors of Histone Lysine Methyltransferase G9a | 350,000 tested, 8.8% active | Potency, µM (series often up to 102 µM), hits mostly inhibitors | AID 504332, 2011 | G9a H3K9 monomethylation, AlphaScreen, 2 h; also: nearly all actives have a fitted effect of over 75% in size
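Methyltransferase reactions run at room temperature for 2 h (20 nM enzyme, 500 nM biotin-H3K9 peptide, 20 uM SAM) after a 15 min compound preincubation; product detected by AlphaScreen beads and anti-H3K9me1 antibody.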
JMJD2A Tudor inh: qHTS Assay for Inhibitors of JMJD2A-Tudor Domain; Potency, µM (top dose mostly 114 µM), most hits filed as inhibitors; AlphaScreen JMJD2A-Tudor / H3K4me3 peptide binding; 390,000 tested, 4.4% active; also: nearly all actives have a fitted effect of over 50% in size
Target sequence (O75164 whole entry, looked up, the tested form may be a part): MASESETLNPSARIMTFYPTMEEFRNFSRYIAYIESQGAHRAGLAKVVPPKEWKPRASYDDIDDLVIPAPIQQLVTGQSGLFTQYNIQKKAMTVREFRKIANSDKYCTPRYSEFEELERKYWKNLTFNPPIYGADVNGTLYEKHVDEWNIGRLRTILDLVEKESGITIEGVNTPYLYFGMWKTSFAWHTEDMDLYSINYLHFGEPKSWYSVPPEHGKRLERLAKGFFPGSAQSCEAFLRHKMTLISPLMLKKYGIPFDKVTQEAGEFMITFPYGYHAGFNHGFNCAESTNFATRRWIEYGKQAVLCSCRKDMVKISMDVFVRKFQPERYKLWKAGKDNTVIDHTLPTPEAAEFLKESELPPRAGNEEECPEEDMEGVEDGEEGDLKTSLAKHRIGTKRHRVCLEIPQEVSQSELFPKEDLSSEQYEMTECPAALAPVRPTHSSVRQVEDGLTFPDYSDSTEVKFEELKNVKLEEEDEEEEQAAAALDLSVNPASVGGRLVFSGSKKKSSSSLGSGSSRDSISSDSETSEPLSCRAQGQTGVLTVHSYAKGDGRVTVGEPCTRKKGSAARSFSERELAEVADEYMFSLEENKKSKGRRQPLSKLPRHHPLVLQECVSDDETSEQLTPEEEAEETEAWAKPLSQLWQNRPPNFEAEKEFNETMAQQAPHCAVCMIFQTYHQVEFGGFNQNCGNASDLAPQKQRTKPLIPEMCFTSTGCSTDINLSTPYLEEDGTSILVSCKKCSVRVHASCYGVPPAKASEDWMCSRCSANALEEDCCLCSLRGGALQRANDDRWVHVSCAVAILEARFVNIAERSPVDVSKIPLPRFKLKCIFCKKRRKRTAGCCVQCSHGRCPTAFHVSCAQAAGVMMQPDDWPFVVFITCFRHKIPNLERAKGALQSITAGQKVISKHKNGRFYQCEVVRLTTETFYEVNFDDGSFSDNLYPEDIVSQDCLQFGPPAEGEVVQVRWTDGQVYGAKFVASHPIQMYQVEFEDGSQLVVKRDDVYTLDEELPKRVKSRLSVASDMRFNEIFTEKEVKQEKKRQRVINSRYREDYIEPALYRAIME
PI5P4K alpha inh: qHTS for Inhibitors of phosphatidylinositol 5-phosphate 4-kinase (PI5P4K); PI5P4Kalpha enzyme, ADP-Glo luminescence, 60 min; active compounds read low; 330,000 tested, 1.2% active; max response, %; Phosphatidylinositol 5-phosphate 4-kinase type-2 alpha (Homo sapiens), P48426; active = max response of -50% or lower; inconclusive = between -30% and -50%; inactive = -30% or higher; also: value at the top dose of about 77 µM
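Compounds were pin-transferred onto PI5P4Kalpha and substrate in HEPES pH 7.4 buffer with EGTA, CHAPS and 5% DMSO. ATP (5 microM final) started the reaction, which ran 60 minutes at room temperature before ADP-Glo detection.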
HP1b binding inh: HTS for Inhibitors of HP1-beta Chromodomain Interactions with Methylated Histone Tails | Chromobox protein homolog 1 (Homo sapiens), P83916 | AlphaScreen HP1-beta / biotin-H3K9me3 peptide binding | Potency, µM (series often up to 114 µM), actives largely listed as inhibitors | 390,000 tested, 0.56% active | AID 540317, 2011; also: nearly all actives have a fitted effect of over 70% in size
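AlphaScreen: HP1-beta (50 nM) preformed 30 min with biotin-H3(1-18)K9me3 peptide (50 nM) in PBS pH 7.4, 0.01% Tween-20. Compound added for 30 min at RT, then streptavidin donor/nickel chelate acceptor beads (10 ug/mL) for 30 min.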
PLK1 PBD block: qHTS for Inhibitors of PLK1-PDB (polo-like kinase 1 - polo-box domain): Primary Screen. Serine/threonine-protein kinase PLK1 (Homo sapiens), P53350. Plk1 PBD binding of FITC phosphopeptide, fluorescence polarization. Potency, µM, actives largely listed as inhibitors. 360,000 tested, 2.8% active. AID 720504, 2013; also: series mostly up to about 57 µM; nearly all actives have a fitted effect of over 65% in size
Large screens that a line does not name were inactive. Unless noted, calls follow the shape of the dose curve; as a rule, active = well fitted curve in the direction sought with a large enough effect; inconclusive = small, poorly fitted or top-dose-only effect, or another doubt; inactive = no such curve, though single readings can be large; an effect the other way counts as inactive or inconclusive.

C=C(C)CCOC(=O)C(CC(=O)O)NCc1ccco1 (stereo not drawn)	BAZ2B inh 35µM, G9a inh 11µM, JMJD2A Tudor inh 35µM, PLK1 PBD block inconclusive
Cc1cc(NS(=O)(=O)c2ccc(NC(=O)/C=C/c3ccccc3)cc2)nc(C)n1	none (no result: BAZ2B inh, G9a inh)
CC(=O)C1=CCC(c2ccc(Cl)cc2)N(S(=O)(=O)c2ccccc2)C1 (stereo not drawn)	none (no result: BAZ2B inh, G9a inh, JMJD2A Tudor inh, HP1b binding inh)
CC(C)(C)c1ccc(NC(=O)Nc2ccc(F)cc2)cc1	JMJD2A Tudor inh 35µM, PLK1 PBD block 27µM
O=C(NC1CCCC1)C(c1ccncc1)N(CC1CCCO1)C(=O)Cn1nnc(-c2cccs2)n1 (stereo not drawn)	G9a inh 50µM (no result: PI5P4K alpha inh)
CC1(C(=O)NS(=O)(=O)c2ccc(F)cc2F)CCN1C(=O)Cc1cc(F)ccc1F (stereo not drawn)	none (no result: BAZ2B inh, G9a inh, JMJD2A Tudor inh, HP1b binding inh)
CNc1ccc(Br)cc(C(=O)/C=C/c2ccc(OC)cc2OC)c1=O	BAZ2B inh 31.6µM, G9a inh 7.94µM, JMJD2A Tudor inh 31.6µM, PI5P4K alpha inh inconclusive, HP1b binding inh inconclusive, PLK1 PBD block inconclusive
CCOC(=O)c1c(C)[nH]c(C(=O)/C(C#N)=C/c2ccc(OC(F)F)c(OC)c2)c1C	PLK1 PBD block 4.7µM
CCOC(=O)C1=C(C)NC(=O)NC1C (stereo not drawn)	none (no result: PI5P4K alpha inh)
COc1ccc(S(=O)(=O)N2CCN(Cc3cccc(F)c3)CC2)cc1	JMJD2A Tudor inh 3.16µM, HP1b binding inh inconclusive (no result: BAZ2B inh, G9a inh)
CC(C)(C)C(CCl)C(=O)NN=C(c1ccccc1)c1ccccc1 (stereo not drawn)	BAZ2B inh inconclusive, JMJD2A Tudor inh 100µM
CC(C)CN(C(=O)COC(=O)c1ccccn1)c1c(N)n(Cc2ccccc2)c(=O)[nH]c1=O	BAZ2B inh inconclusive, G9a inh 45µM, JMJD2A Tudor inh 6.3µM
O=C1[C@H]2[C@@H](c3ccccc3)N[C@]3(CCCN(Cc4ccc(F)cc4)C3=O)[C@H]2C(=O)N1Cc1ccccc1	none (no result: BAZ2B inh, G9a inh, JMJD2A Tudor inh, HP1b binding inh)
Cc1ccnc(NCc2c(O)ccc3ccccc23)c1	BAZ2B inh inconclusive, PLK1 PBD block inconclusive (no result: G9a inh)
O=C(CSc1nnnn1-c1ccc(F)cc1)c1ccc(O)c(O)c1	BAZ2B inh 45µM, G9a inh inconclusive, JMJD2A Tudor inh inconclusive
Cc1ccc2c(C)c(C(=O)N(Cc3ccc(N(C)C)cc3)C3CCS(=O)(=O)C3)oc2c1 (stereo not drawn)	BAZ2B inh 13µM, JMJD2A Tudor inh 25µM, HP1b binding inh inconclusive (no result: G9a inh)
COc1c(Cl)cc(C(=O)NN)cc1Cl	none (no result: G9a inh)
Cc1cc(NC(=O)c2ccc([N+](=O)[O-])o2)ccc1NC(=O)c1ccco1	BAZ2B inh inconclusive, G9a inh 79.4µM, PI5P4K alpha inh inconclusive
O=C(NCC(c1ccco1)N1CCc2ccccc21)c1ccccc1F (stereo not drawn)	BAZ2B inh inconclusive, G9a inh 56µM, JMJD2A Tudor inh inconclusive, HP1b binding inh inconclusive
Cc1ccc(S(=O)(=O)N(CC(=O)Nc2ccc(C)cc2C)C(=O)N2CCN(C)CC2)cc1	none
CCOC(=O)c1[nH]c2ccccc2c1N=CN(C)C	none (no result: BAZ2B inh, G9a inh)
Cc1ccc(CNC(=O)CN2C(=O)C3(SCC(=O)N3c3ccc(F)c(F)c3)c3ccccc32)cc1 (stereo not drawn)	none (no result: PI5P4K alpha inh, PLK1 PBD block)
CC(=O)Nc1ccc(N2CCOCC2)c(Cl)c1	none
CCc1nc2ccccc2n1CC(=O)OCC(=O)N(CC(C)C)c1c(N)n(Cc2ccccc2)c(=O)[nH]c1=O	G9a inh 56µM
Cc1cccc(S(=O)(=O)c2c(N)n(/N=C/c3ccccc3)c3nc4ccccc4nc23)c1	none
CCOC(=O)c1c(-c2ccc(C)cc2)csc1/N=C/N(C)C	G9a inh inconclusive, JMJD2A Tudor inh inconclusive, PLK1 PBD block 27µM
Cc1cc(/C=C(\C#N)C(=O)O)c(C)n1CC1CCCO1 (stereo not drawn)	G9a inh inconclusive, JMJD2A Tudor inh 14µM, PI5P4K alpha inh -72, HP1b binding inh inconclusive, PLK1 PBD block 3µM
C=CCNc1ncnc2c1cnn2-c1cccc(C)c1	none
CCc1c(C)[nH]n(-c2ccc(Oc3ccccc3)c(S(=O)(=O)O)c2)c1=O	G9a inh inconclusive, JMJD2A Tudor inh 56µM, PLK1 PBD block 13µM (no result: BAZ2B inh)
O=C(CSc1nc2ccc(Cl)cc2[nH]1)c1c[nH]c2ccccc12	G9a inh 20µM
CCN(CC)c1ccc(NC(=S)Nc2ccc(F)cc2)cc1	BAZ2B inh 22.4µM, G9a inh 12.6µM, JMJD2A Tudor inh 35.5µM, HP1b binding inh 25.1µM, PLK1 PBD block inconclusive
CCOC(=O)c1ccc(N2C(=O)c3[nH]nc(-c4ccc(OC)cc4)c3C2c2ccc(C)cc2)cc1 (stereo not drawn)	JMJD2A Tudor inh inconclusive (no result: BAZ2B inh, PI5P4K alpha inh, PLK1 PBD block)
Cc1cc(O)c(C(c2ccccc2Cl)N2CCN(c3ccccc3)CC2)c(=O)n1Cc1ccco1 (stereo not drawn)	G9a inh inconclusive, JMJD2A Tudor inh inconclusive (no result: PI5P4K alpha inh, PLK1 PBD block)
CC1=C(C#N)C(c2ccccc2O)C(C#N)=C(C)N1	none
O=C(NCc1ccccc1CN1CCCCC1)c1ccccc1N1CCCC1=O	JMJD2A Tudor inh inconclusive
Cc1cccc(CNS(=O)(=O)c2ccc(-c3ccc(=O)[nH]n3)s2)c1	JMJD2A Tudor inh inconclusive, PLK1 PBD block 24µM
CN(C)Cc1nc2ccccc2c(=O)n1Cc1nc(-c2cccc([N+](=O)[O-])c2)cs1	G9a inh inconclusive, JMJD2A Tudor inh inconclusive, HP1b binding inh inconclusive, PLK1 PBD block inconclusive
Cc1ccc(NC(=O)CCCn2c(=O)c3cccn3c3cccnc32)c(Cl)c1	none (no result: PI5P4K alpha inh, PLK1 PBD block)
CCNC(=O)C1CCCN(c2nn3cc(-c4ccc(C)cc4)nc3s2)C1 (stereo not drawn)	none (no result: PI5P4K alpha inh, PLK1 PBD block)
Cc1cc(N2C(=O)C(O)=C(C(=O)c3ccco3)C2c2cccc(Oc3ccccc3)c2)no1 (stereo not drawn)	BAZ2B inh inconclusive, JMJD2A Tudor inh inconclusive, PI5P4K alpha inh -68, PLK1 PBD block inconclusive
CC1C(=O)N2CCCc3cc(NC(=O)C(=O)NCCc4c[nH]c5ccccc45)cc1c32 (stereo not drawn)	G9a inh 28µM, JMJD2A Tudor inh inconclusive
COc1ccccc1CNc1nc(NCC2CC2)nc2ccsc12	PI5P4K alpha inh inconclusive (no result: BAZ2B inh, G9a inh, JMJD2A Tudor inh, HP1b binding inh)
COc1ccc(C2CC(=O)N(CCCN(C)CCc3ccc(OC)c(OC)c3)C2)cc1 (stereo not drawn)	BAZ2B inh 89µM, G9a inh inconclusive, JMJD2A Tudor inh 100µM, HP1b binding inh inconclusive
CCOCCCNC(=O)/C(C#N)=C/c1ccc([N+](=O)[O-])o1	G9a inh inconclusive, PLK1 PBD block inconclusive
O=C(CCN1C(=O)/C(=C\c2cccc(Br)c2)SC1=S)NCCCN1CCOCC1	BAZ2B inh inconclusive, G9a inh 45µM, JMJD2A Tudor inh inconclusive, PLK1 PBD block inconclusive
CCN1CCN(c2ccc(S(=O)(=O)N3CCCCC3)cc2NC(=O)c2cccc(C)c2[N+](=O)[O-])CC1	G9a inh 50.1µM
Cc1ccc(-c2nn(-c3ccc(F)cc3)cc2C(=O)N2CCN(C3CCS(=O)(=O)C3)CC2)cc1 (stereo not drawn)	none
C#CCOCCOCCOCCNc1nc(N2CCN(C(=O)[C@H](CCCN=C(N)N)n3cc(C(N)[C@@H](C)CC)nn3)CC2)nc(N2CCN(C(=O)[C@H](CCC(=O)O)n3cc([C@@H](N)CO)nn3)CC2)n1 (stereo partly drawn)	JMJD2A Tudor inh 25µM (no result: BAZ2B inh, G9a inh)
OCCN(Cc1ccccc1)CC1CC=CCC1 (stereo not drawn)	BAZ2B inh 79.4µM, G9a inh 10µM, JMJD2A Tudor inh 10µM, HP1b binding inh inconclusive (no result: PI5P4K alpha inh)
Cc1ccc(NC(=O)C(=O)c2cc(C)n(-c3ccc(F)cc3)c2C)cc1C	BAZ2B inh inconclusive (no result: PI5P4K alpha inh, PLK1 PBD block)

Screening results deposited in PubChem BioAssay by National Center for Advancing Translational Sciences (NCATS).
